TTR transcr act = increases transthyretin transcription | actives 1.3% (n = 92,000) | activation, % at 16.7 µM | SH-SY5Y TTR promoter Gaussia luciferase, luminescence; 100% = recombinant luciferase protein wells;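 active means activation above the mean of all tested compounds plus 3 SD, cut at about 9.5% in these data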;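 further: cells exposed to compounds for one day before reading; 0% = median of all test compound wells on the plate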
HuH7 TTR inh = HuH7 TTR transcription inhibition, counter-screen | shares compounds with TTR transcr act | HuH7 TTR promoter-Gaussia luciferase reporter, luminescence | inhibition, % at 16.7 µM | actives 4% (n = 1,100);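 active means average inhibition above the solvent-only control wells' mean plus 3 SD, cut at about 15% in these data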;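 further: 0% = cells with DMSO only and 100% = cells with inhibitor control FD; inhibitors lower well luminescence so higher value means more inhibition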
TTR up confirm = human TTR transcription activation, confirmation. shares compounds with TTR transcr act. SHSY5Y TTR promoter Gaussia luciferase, luminescence; 100% = purified Lucia enzyme wells, no cells. activation, % at 16.7 µM. 1,100 tested, under 10 active;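 active means mean activation above a set limit taken from the earlier primary screen, cut at about 11% in these data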;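 further: 0% = DMSO-treated cells and 100% = recombinant Lucia luciferase without cells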
An asterisk follows results filed as active. The entries come from a sample that favours hits as a whole.

SMILES	TTR transcr act	others
Cc1cccc(C)c1OCc1nnc(SCC(=O)Nc2ccc(N3CCOCC3)cc2)o1	2.4
O=C(CSC(=S)N1CCCCC1)Nc1ncc2c(n1)CCCC2=O	-0.7
COc1ccc(S(=O)(=O)NC(N)=NCCc2ccc(OC)c(OC)c2)cc1C	11.7*	HuH7 TTR inh=-10.7;TTR up confirm=0.7
CCOCCCNC(=O)c1cc(C)nn1-c1ccccc1	-0.3
CC1(C)CC2CN(Cc3ccccc3)S(=O)(=O)N2C1 (stereo not given)	-0.3
Cc1ccc(S(=O)(=O)NNC(=O)c2sc(NS(=O)(=O)c3ccccc3)nc2C)cc1	0.2
Cc1ccc(-c2cc(C(=O)NC3CCCC3)no2)cc1	-1.8
c1ccc(NN(Cc2ccccn2)c2ccccc2)cc1	1.5
COc1ccc([C@H]2CC(=O)C=C(c3cccc4c3Oc3ccccc3S4)C2)cc1	-2.8
NC(=O)c1c(N)[nH]c(C(=O)c2ccccc2)c1-c1ccccc1C(F)(F)F	-0.2
Cn1nc(CC(=O)NC2CCCCC2)c2ccccc2c1=O	10.1*	HuH7 TTR inh=0.4;TTR up confirm=-0.9
COC(=O)CCc1nc2cc(Cl)ccc2n(Cc2ccccc2)c1=O	-3.8
COC(=O)[C@@]12CCCCN1[C@H](c1ccc(-c3ccc(C(C)=O)cc3)cc1)[C@H]1C(=O)N(C)C(=O)[C@H]12	-1.9
CCOC(=O)C1(C)CCCN(C(=O)c2ccccc2OC(F)(F)F)C1 (stereo not given)	-0.8
CCCn1c(C(C)Nc2nc(-c3ccc(OC)cc3)cs2)nc2ccccc21 (stereo not given)	6.8
COc1ccc2[nH]c(C(=O)N(Cc3ccccn3)Cc3ccccn3)cc2c1	0.7
COc1ccc(NC(=O)CSCC(=O)Nc2ccc(S(=O)(=O)N3CCCC3)cc2)cc1	0.0
O=C(Cn1nc(C(F)(F)F)c2c1CCCC2)NCc1ccco1	14.5*	HuH7 TTR inh=-22.5;TTR up confirm=-0.5
Cc1nc(Nc2ccc(Cl)c(Cl)c2)sc1C(=O)Nc1ccccc1	-3.0
COC(=O)C(CC(C)C)NC(=O)/C=C/c1ccccc1Cl (stereo not given)	-1.8
COP(=O)(O)C(COCCC(CC(C)C)NC(=O)OCc1ccccc1[N+](=O)[O-])NC(=O)OCc1ccccc1 (stereo not given)	0.3
COc1ccc(CN2C(=O)[C@@](O)(c3cccn3C)c3cc(Br)ccc32)cc1	-1.9
CCCCn1c(N)c(N(CC(C)C)C(=O)Cn2c(=O)oc3ccccc32)c(=O)[nH]c1=O	-0.7
CNS(=O)(=O)c1ccc2nc(NC(=O)/C=C/c3ccco3)sc2c1	0.6
COc1ccccc1OCc1nn[nH]n1	0.1
SMILES	TTR transcr act	others
Cc1ccccc1-c1cc2c(c3c1ccn3C)C1CCC2O1 (stereo not given)	-0.7
Cc1cccc(OCC(=O)NNC(=O)CCc2ccccc2)c1	-0.2
CCOC(=O)Nc1nc(-c2ccccc2)c(C(=O)c2ccc(Cl)cc2)s1	10.8*	HuH7 TTR inh=23.0*;TTR up confirm=-0.3
COc1cccc(-c2csc(N3CCN(Cc4ccccc4)CC3)n2)c1	10.0*	HuH7 TTR inh=8.5;TTR up confirm=-0.9
CCc1cc2c(SCC(=O)C(C#N)=C3N(C)c4ccccc4N3C)ncnc2s1	9.9*	HuH7 TTR inh=-28.9;TTR up confirm=0.5
Cc1cc2nc(-c3ccc(F)cc3)c(CC3CCCCC3)n2c(C)c1Br	1.7
CC(=O)c1cnc2cc(-c3ccc(Cl)cc3)nn2c1C	12.3*	HuH7 TTR inh=13.3;TTR up confirm=-1.2
S=C(Nc1ccccc1I)OC1CCC12CCC(c1ccccc1)CC2 (stereo not given)	3.6
C=CCc1ccc(OCCn2cccc2C=O)c(OC)c1	-3.6
CC/C(=N/NC(=O)CCC(=O)Nc1ccccc1OC)c1ccccc1	4.7
COC(=O)[C@]12C[C@H](CC(=O)NCc3ccc(OC)c(OC)c3)C(=O)N(Cc3ccc(Cl)cc3Cl)C1=C[C@H](COCc1ccccc1)O[C@@H]2C	-1.1
Cc1cc(=O)oc2cc(OCCSCCN3CCCCC3)ccc12	20.8*	HuH7 TTR inh=-9.3;TTR up confirm=0.2
O=C(NCCNS(=O)(=O)c1ccc(C(F)(F)F)cc1)N1CCOCC1	11.7*	HuH7 TTR inh=-6.0;TTR up confirm=-0.5
Cc1ccc(C(=O)CC2SC(N)=NC2=O)cc1 (stereo not given)	20.3*	HuH7 TTR inh=-6.8;TTR up confirm=2.5
Cc1ccc(SCc2cc(-c3ccc(Cl)cc3)on2)cc1	1.5
O=C(NC(=S)N1CCN(c2ccc(F)cc2)CC1)c1ccccc1	-1.0
Nc1nnc(CSCc2ccccc2Cl)s1	-0.2
Cc1noc(C)c1COc1ccc(C(=O)Nc2ccccc2)cc1	0.4
Cc1ccc[n+](CC(=O)c2ccc(NC(=O)c3ccccc3)cc2)c1	1.4
COC(=O)[C@]12C[C@H](CC(=O)NCc3ccc(C)o3)C(=O)N(Cc3cccc4ccccc34)C1=C[C@H](C(C)C)O[C@@H]2C1CC1	-4.2
COc1ccc(-n2nc(C(=O)NCC(=O)NCCCN3CCN(C)CC3)c3ccccc3c2=O)cc1	-1.0
O=c1cc(N2CCN(c3cccc(C(F)(F)F)c3)CC2)[nH]c(=O)n1C1CCCCC1	2.0
O=C(NNC1CC(=O)N(c2ccc(Cl)cc2)C1=O)c1ccccn1 (stereo not given)	-0.8
C1=CC2CCC1ON2c1ccccc1 (stereo not given)	16.7*	HuH7 TTR inh=-4.1;TTR up confirm=0.3
COC(=O)[C@]12C[C@H](CC(=O)NCCCCc3ccccc3)C(=O)N(Cc3cccc4ccccc34)C1=C[C@H](COCc1ccccc1)O[C@@H]2C	-1.5
SMILES	TTR transcr act	others
Cc1nc(C(=O)NNC(=O)Nc2ccc(Cl)cc2)cs1	4.1
N=c1sccn1CC(=O)Nc1cccc(S(=O)(=O)N2CCCCCC2)c1	-2.5
CCOc1ccc(OCC)c(NC(=O)C2CCCN(S(=O)(=O)c3ccc(C)cc3)C2)c1 (stereo not given)	2.1
NC(=O)c1nsc(C(=O)N(CC(=O)NC2CCCC2)c2ccc(F)c(Cl)c2)c1N	16.6*	HuH7 TTR inh=-26.0;TTR up confirm=-0.2
COC(=O)[C@]12C[C@H](CC(=O)NCc3cccs3)C(=O)N(Cc3ccco3)C1=C[C@H](C1CCCC1)O[C@@H]2C	0.0
CC[C@]12c3[nH]c4cc(-c5ccco5)ccc4c3CCN1C(=O)[C@@H](CC(=O)NCCC1=CCCCC1)C[C@@H]2C(=O)N1CCN(C(=O)C2CC2)CC1	4.0
COc1ccc2c(c1)c1nnc(SCC(=O)NC3CC3)nc1n2C	-1.9
CCC(C)OC(=O)C1=C(C)O[C@]23OC(N)=C(C#N)[C@]12C(=O)c1ccccc13 (stereo not given in full)	-1.2
COC(=O)c1ccccc1NC(=O)N1CCN(S(C)(=O)=O)CC1	0.0
CC(C)NCCOCCOc1ccc(Cl)cc1Br	-0.2
Cc1ccsc1CNC12CC3CC(CC(C3)C1)C2	9.7*	HuH7 TTR inh=-7.9;TTR up confirm=1.3
CCN(C(=O)CSc1nnc(C)n1Cc1ccccc1)C1CCS(=O)(=O)C1 (stereo not given)	10.1*	HuH7 TTR inh=-5.1;TTR up confirm=0.8
O=C(CN1CCC(NC(=O)c2ccccc2Cl)CC1)NCc1ccccc1	0.3
CCOC(=O)c1c(-c2ccc(-c3ccccc3)cc2)csc1NC(=O)CCN1CCOCC1	-2.2
Cc1cc(C(=O)N2CCOCC2)n(-c2ccccc2)n1	0.3
C=CCNC(=O)N1CCC(CO)(Cc2ccc(Cl)cc2)CC1	-0.9
Cc1ccsc1C(=O)OCC(=O)N(Cc1ccccc1)C(C)C	2.1
COC(=O)C1CN(CCO)CCS(=O)(=O)N1Cc1cn(Cc2cccc(Cl)c2)nn1 (stereo not given)	-0.1
